Results reported in PubChem BioAssay (NCI).
About 83,000 compounds went through this panel and 20% of them were active in at least one assay; those are over-represented in the sample as a whole.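 Interpretation: 100, growth as untreated; towards 0, rising growth inhibition; 0, no net growth; 0 to -100, cell death. Compounds scoring below 10 were considered active.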 A number with no mark means an inactive call. Activity calls are given as the source filed them.

system: HL-60(TB) leukemia; assay: NCI-60 one-dose screen, 48 h (100 = growth as untreated, 0 = no growth, -100 = all killed); settings: 10 µM unless noted

| SMILES | growth |
| --- | --- |
| O=C(c1cccs1)c1ccccc1Cc1ccccc1 | 98.8% |
| Cc1ccc(C)c2c1CCC2C(C)C (stereo unspecified) | 108% |
| CCOC(=O)CC(=O)OC | 97% |
| O=c1c2sc3ncc(Cl)cc3c2nnn1-c1cccc(Cl)c1 | 91.8% |
| CCCC(=O)CC(=O)c1ccccc1 | 112% |
| COc1ccc(C(=O)c2cc(F)c(F)c(OC)c2F)cc1OC(=O)CCl | 11.7% |
| COc1cc(Br)c(OC)cc1Br | 109% |
| NS(=O)(=O)Oc1ccc(-c2ccc3sccc3c2)cc1 | 99.7% |
| CC(/C=N/NC(N)=S)Cc1ccc(C(C)C)cc1 (stereo unspecified) | 44.3% |
| CN(C)S(=O)(=O)c1cccc(C(=O)Nc2nc(-c3ccc(F)c(F)c3)cs2)c1 | 61.1% |
| O=C1c2cc(S(=O)(=O)O)ccc2C(=O)c2c1cccc2[N+](=O)[O-] | 101% |
| Cc1ccccc1-c1cc(Cc2ccccc2O)c(=O)[nH]n1 | 84.1% |
| CN1CCCc2cc(/C=C3/SC(=S)N(CCc4ccc(O)cc4)C3=O)ccc21 | 8.87% (active) |
| CC1(C)N=C(N)N=C(N)N1c1cccc(C#N)c1 | 35.7% |
| CS(=O)(=O)Nc1cc(-c2ccc3ncnc(Nc4cccc(Cl)c4)c3c2)cnc1Cl | 2.67% (active) |
| COc1ccc2c(c1)CCCN2c1c2ccccc2nc2ccccc12 | 5.6% (active) |
| O=C1/C(=C/c2ccccc2[N+](=O)[O-])COc2ccc(O)c(O)c21 | -29.2% (active) |
| CNS(=O)(=O)Nc1nccc(Cc2c(C)c3ccc(Oc4ncccn4)cc3oc2=O)c1F | 27.9% |
| C=C1C(=O)O[C@H]2[C@H]1CC/C(CNS(=O)(=O)c1cccc3ccccc13)=C\CC[C@@]1(C)O[C@@H]21 | -31.9% (active) |
| CC1CCc2c(sc(NC(=O)CSc3nnc4ccccn34)c2C(N)=O)C1 (stereo unspecified) | 74.9% |
| COc1ccc(C/C(C)=C(/c2ccc(OCCN3CCCCCC3)cc2)c2ccc(OC(=O)c3ccccc3)cc2)cc1 | 68.7% |
| O=C(Nc1ccc(-n2cc(-c3ccncc3)c(-c3ccc(Cl)c(O)c3)n2)cc1)N1CCOCC1 | 108% |
| CN(C)Cc1cn(-c2ncc(-c3ccc(C(F)(F)F)cc3)c(NC3CCCCCC3)n2)nn1 | 83.3% |
| CCOC(=O)c1nc2c3ccccc3ccn2c1C(=O)OC | 94.9% |
| Cn1cnc([N+](=O)[O-])c1Sc1nnc(-c2ccccc2)c(-c2ccccc2)n1 | 104% |
| CN1CC(c2ccccc2)C(C(=O)c2ccc(Br)cc2)C12C(=O)Nc1ccccc12 (stereo unspecified) | 99.8% |
